Source: PubChem BioAssay
Active and inactive are the calls of the source.

Experiments:
[1] = anti-His antibody binders, primary screen, artefact control for SMM control protein annotation, biochemical, small-molecule microarray, 635 nm fluorescence (AID 1128); conditions: anti-His Alexa647 antibody binding, higher = more signal;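 further: score merges feature fluorescence with signal-to-noise for each printed compound spot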
[2] = system: Human papillomavirus type 1a E7 protein (residues 1-88); experiment: HPV1a E7 small-molecule binders, primary screen, biochemical, small-molecule microarray, residues 1-88, 635 nm (AID 1129); conditions: small-molecule microarray binding, fluorescence 635 nm; higher = more signal
[3] = biological target: Focal adhesion kinase 1 (Homo sapiens) (UniProt Q05397); experiment: small-molecule microarray binders of FAK, primary screen, biochemical, 635/667 nm fluorescence, BSA, DTT (AID 1130); conditions: PTK2 binding, 635 nm fluorescence, higher = more signal;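 further: composite of spot emission at 667 nm and signal to noise over triplicate slides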
[4] = system: Fibrinogen (Alexa647-labelled); experiment: fibrinogen binders on compound microarrays, profiling panel, artefact control for SMM control-protein annotation, biochemical, small-molecule microarray, 635/667 nm fluorescence (AID 1131); conditions: fibrinogen-A647 binding fluorescence, higher = more signal;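 further: z-score merges 667 nm fluorescence with per-spot signal-to-noise over triplicate slides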
[5] = biological target: Follistatin (Homo sapiens) (UniProt P19883); experiment: follistatin binders on small-molecule microarrays, primary screen, biochemical, small-molecule microarray, 635/667 nm fluorescence (AID 1132); conditions: FST binding, 635 nm fluorescence, higher = more signal
[6] = biological target: Fibroblast growth factor 2 (Homo sapiens) (UniProt P09038); experiment: FGF2 binders on small-molecule microarrays, primary screen, biochemical, small-molecule microarray, 635/667 nm fluorescence (AID 1133); conditions: small-molecule microarray binding, FGF2, fluorescence 635/667; higher = more signal
[7] = mitochondrial membrane potential change in A549 cells, profiling panel, cell-based, JC-1 fluorescence, basal, 24 h, 100 nL (AID 1138); conditions: higher = more signal;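 further: A549 lung adenocarcinoma cells under basal conditions with no added stimulus; test concentration not given here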
Lefty1 = Lefty1 binders on small-molecule microarrays, primary screen, biochemical, small-molecule microarray, 635/667 nm fluorescence (AID 1139); conditions: small-molecule microarray binding, fluorescence 635/667; higher = more signal
[8] = system: wheat germ agglutinin (Triticum aestivum), Alexa647-labelled; experiment: wheat germ agglutinin binders on compound microarrays, profiling panel, artefact control for SMM control-protein annotation, biochemical, small-molecule microarray, 635/667 nm fluorescence (AID 1140); conditions: WGA-A647 binding, 635 nm fluorescence, higher = more signal;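 further: score merges 667 nm feature emission with signal to noise over triplicate slides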
[9] = biological target: Luciferin 4-monooxygenase (Photinus pyralis) (UniProt P08659); experiment: firefly luciferase enzyme inhibitors, primary screen, biochemical, luminescence, purified enzyme, 2006 set (AID 1141); conditions: SteadyGlo luminescence, 30 min, higher = more signal, called active from +8 up or from −8 down;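 further: cell-free assay with purified firefly luciferase at 100 ng per well in PBS; test concentration not given here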
Chain of Luciferin 4-monooxygenase (Photinus pyralis) (P08659 whole entry, looked up): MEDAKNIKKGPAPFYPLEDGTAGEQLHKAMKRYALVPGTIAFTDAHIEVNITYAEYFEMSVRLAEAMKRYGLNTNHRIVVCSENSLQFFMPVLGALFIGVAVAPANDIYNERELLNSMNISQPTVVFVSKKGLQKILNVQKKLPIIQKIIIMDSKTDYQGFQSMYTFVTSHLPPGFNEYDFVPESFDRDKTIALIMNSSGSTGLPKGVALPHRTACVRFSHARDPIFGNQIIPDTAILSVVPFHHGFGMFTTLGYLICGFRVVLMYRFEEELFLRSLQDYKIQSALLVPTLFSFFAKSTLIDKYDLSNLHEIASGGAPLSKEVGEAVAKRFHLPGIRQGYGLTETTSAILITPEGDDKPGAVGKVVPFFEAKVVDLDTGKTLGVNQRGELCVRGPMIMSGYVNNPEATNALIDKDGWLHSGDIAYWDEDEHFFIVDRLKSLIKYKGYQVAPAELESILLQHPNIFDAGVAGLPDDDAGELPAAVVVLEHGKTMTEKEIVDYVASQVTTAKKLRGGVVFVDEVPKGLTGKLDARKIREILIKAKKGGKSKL

Chain of Follistatin (Homo sapiens) (P19883 whole entry, looked up): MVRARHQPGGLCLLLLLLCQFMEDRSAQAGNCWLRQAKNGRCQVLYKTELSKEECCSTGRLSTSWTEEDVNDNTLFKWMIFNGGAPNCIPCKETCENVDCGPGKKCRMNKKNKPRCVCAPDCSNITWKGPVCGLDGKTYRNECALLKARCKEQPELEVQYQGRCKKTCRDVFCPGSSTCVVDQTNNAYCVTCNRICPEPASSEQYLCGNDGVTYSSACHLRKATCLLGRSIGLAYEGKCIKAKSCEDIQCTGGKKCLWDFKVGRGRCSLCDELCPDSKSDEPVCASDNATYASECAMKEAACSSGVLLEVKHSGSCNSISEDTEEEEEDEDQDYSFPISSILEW
Chain of Fibroblast growth factor 2 (Homo sapiens) (P09038 whole entry, looked up): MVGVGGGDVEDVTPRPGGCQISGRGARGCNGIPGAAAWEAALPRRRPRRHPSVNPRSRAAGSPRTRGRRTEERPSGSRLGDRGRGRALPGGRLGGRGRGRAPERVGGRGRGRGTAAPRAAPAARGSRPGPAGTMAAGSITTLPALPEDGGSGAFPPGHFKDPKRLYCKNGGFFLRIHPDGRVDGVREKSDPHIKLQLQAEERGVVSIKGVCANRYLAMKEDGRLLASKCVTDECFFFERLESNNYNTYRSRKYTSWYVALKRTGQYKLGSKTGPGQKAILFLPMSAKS
Chain of Focal adhesion kinase 1 (Homo sapiens) (Q05397 whole entry, looked up): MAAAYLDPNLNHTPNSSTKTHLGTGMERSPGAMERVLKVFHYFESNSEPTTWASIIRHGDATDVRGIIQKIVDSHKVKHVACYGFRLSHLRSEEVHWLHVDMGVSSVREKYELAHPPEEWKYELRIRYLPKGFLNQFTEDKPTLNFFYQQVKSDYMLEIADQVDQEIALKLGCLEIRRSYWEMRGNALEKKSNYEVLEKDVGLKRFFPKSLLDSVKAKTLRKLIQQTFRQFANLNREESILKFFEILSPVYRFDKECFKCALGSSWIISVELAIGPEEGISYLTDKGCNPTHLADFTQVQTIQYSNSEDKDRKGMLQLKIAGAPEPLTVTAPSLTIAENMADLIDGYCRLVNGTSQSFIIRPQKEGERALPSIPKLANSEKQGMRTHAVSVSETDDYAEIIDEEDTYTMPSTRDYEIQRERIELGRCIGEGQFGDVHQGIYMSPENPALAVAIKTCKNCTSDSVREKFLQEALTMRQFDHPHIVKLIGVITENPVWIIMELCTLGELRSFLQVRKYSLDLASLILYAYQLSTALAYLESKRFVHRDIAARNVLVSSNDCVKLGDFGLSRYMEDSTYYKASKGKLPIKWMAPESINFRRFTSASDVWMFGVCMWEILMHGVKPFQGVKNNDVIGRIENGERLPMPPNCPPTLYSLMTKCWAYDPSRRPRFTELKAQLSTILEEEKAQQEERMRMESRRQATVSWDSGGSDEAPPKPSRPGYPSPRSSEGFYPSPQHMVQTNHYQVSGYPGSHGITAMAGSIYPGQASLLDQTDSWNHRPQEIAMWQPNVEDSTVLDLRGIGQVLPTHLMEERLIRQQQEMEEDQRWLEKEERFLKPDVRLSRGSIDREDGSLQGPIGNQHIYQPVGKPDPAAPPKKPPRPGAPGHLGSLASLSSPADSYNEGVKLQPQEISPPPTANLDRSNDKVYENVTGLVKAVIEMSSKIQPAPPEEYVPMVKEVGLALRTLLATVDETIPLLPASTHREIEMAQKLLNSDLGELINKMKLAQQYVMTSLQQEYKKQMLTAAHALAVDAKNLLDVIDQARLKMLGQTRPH

| Structure (SMILES) | composite z-score [1] | composite z-score [2] | composite z-score [3] | composite z-score [4] | composite z-score [5] | composite z-score [6] | z-score [7] | composite z-score (Lefty1) | composite z-score [8] | z-score [9] |
| --- | --- | --- | --- | --- | --- | --- | --- | --- | --- | --- |
| CS(=O)(=O)CCOC(=O)C1=CC(c2ccc(CO)cc2)=CC(C2CC2)N(Cc2sc3ccccc3c2Cl)C=C1C(=O)OCCS(C)(=O)=O (stereo not given) | 1.27 | 0.795 | 0.716 | 0.88 | 1.28 | 0.881 | 2.04 | 0.851 | 0.861 | -1.86 (inactive) |
| CCCC=C(CCC)[C@@H](NS(=O)(=O)c1ccc(C(F)(F)F)cc1)c1ccccc1 | 0.294 | 0.887 | 0.672 | 0.698 | 0.225 | -0.148 | -2.69 | -0.141 | 0.663 | 2.72 (inactive) |
| O=C1N(CCS(=O)(=O)c2ccccc2)c2ccccc2[C@H]2OC(c3ccc(OCCCO)cc3)=N[C@@]12Cc1ccccc1 | 2.15 | 0.936 | 0.548 | 0.587 | 1.54 | 1.75 | 1.08 | 0.476 | 0.943 | -8.53 (active) |
| C=CCC(OC(C)=O)[C@@H]1[C@@H](N(Cc2ccc(-c3cccc(C(F)(F)F)c3)o2)C(=O)Cc2ccc(OC)cc2)c2cc(OCCCO)ccc2N1C(=O)c1ccc(-c2ccccc2)cc1 (stereo not given in full) | -0.0127 | -0.501 | -0.326 | -0.771 | 0.569 | 0.119 | 0.0544 | 0.0533 | -0.402 | 0.244 (inactive) |
| NC(=O)[C@H]1[C@@H]2C(=O)O[C@@H](c3ccccc3)[C@@H](c3ccccc3)N2[C@@H](c2ccc(OCCO)cc2)[C@]12C(=O)Nc1ccc(C#CCCO)cc12 | 0.92 | 1.18 | 0.798 | 0.746 | 1.13 | 0.35 | -0.262 | 0.551 | 0.9 | -1.05 (inactive) |
| CO[C@H]1O[C@H](CO)[C@@H](OC(=O)Nc2ccccc2)[C@H](OC(=O)c2cc3ccccc3[nH]2)[C@H]1OC(=O)c1cc2ccccc2[nH]1 | 0.568 | 0.181 | 0.353 | 0.475 | 1.13 | 1.61 | 0.132 | 0.532 | 0.562 | -0.378 (inactive) |
| CCOC(=O)C[C@H]1[C@H](OC(=O)Cc2ccc3c(c2)OCO3)[C@@H](NC(=O)C2CCCCC2)c2cc(OCCCO)ccc2N1C(=O)c1ccccc1 | 0.0657 | -0.0497 | 0.408 | 0.744 | -0.2 | 0.0099 | 1.76 | 0.218 | 0.0468 | -1.23 (inactive) |
| CCCNC(=O)[C@@H]1c2ccccc2C(=O)N(Cc2ccc(OC(F)(F)F)cc2)[C@H]1c1ccc(CO)cc1 | 0.0772 | 0.907 | -0.0662 | 0.368 | 0.887 | 0.908 | 1.93 | -0.0534 | 0.0988 | 0.283 (inactive) |
| CCCCC(O)C1C=CC2C(=O)N(C)C(=O)C2N1N(c1ccccc1)c1ccccc1 (stereo not given) | 1.92 | 1.15 | 0.912 | 0.824 | 0.613 | -0.604 | 0.804 | 0.194 | 1.21 | -0.004 (inactive) |
| COCCOC(=O)N1C(=O)[C@@]2(c3cc(C#CC4(O)CCCCCC4)ccc31)[C@H](C(=O)Nc1nc3ccccc3s1)[C@H]1C(=O)O[C@H](c3ccccc3)[C@H](c3ccccc3)N1[C@@H]2c1ccc(O)cc1 | 1.89 | 1.24 | 0.783 | 0.942 | 1.28 | 1.06 | -1.14 | 1.15 | 0.275 | -0.557 (inactive) |
| C=C(COC)/C(=C/C[C@H](OC(=O)c1ccncc1)c1ccc(CO)o1)c1cnc2ccccc2c1 | 0.283 | 1.15 | 0.382 | 0.271 | 1.25 | 0.222 | 0.818 | 1.57 | 0.734 | -1.72 (inactive) |
| CCCNC(=O)[C@@]1(C)c2ccccc2C(=O)N(c2ccc(C)cn2)[C@H]1c1ccc(CO)cc1 | 0.0998 | -0.268 | 0.23 | -1.78 | 0.169 | -0.465 | 0.672 | -0.0558 | -0.311 | -0.714 (inactive) |
| CO[C@H]1O[C@H](CO)[C@@H](OC(=O)Nc2ccc(Br)cc2)[C@@H]2OC(=O)[C@@H](Cc3ccccc3)C/C=C/C[C@H](Cc3ccccc3)C(=O)O[C@@H]12 | 2.43 | 1.16 | 0.619 | 0.442 | 0.313 | 0.397 | 2.5 | -0.0196 | 0.424 | -1.38 (inactive) |
| C=CCN1C(=O)[C@]2(CCS(=O)(=O)c3ccccc3)N=C(c3ccc(OCCCO)cc3)O[C@@H]2c2ccccc21 | 2.73 | 1.23 | 1.29 | 0.891 | 1.31 | 1.47 | 1.3 | 0.825 | 1.19 | -2.23 (inactive) |
| CC#CCO[Si](C#Cc1ccccc1)(C(C)C)C(C)C | -1.71 | -1.42 | -0.357 | -0.965 | -0.711 | 0.0353 | -1.01 | -0.531 | -0.874 | 0.741 (inactive) |
| CCOC(=O)C[C@H]1[C@H](OC(=O)c2ccc(C(=O)c3ccccc3)cc2)[C@@H](NC(=O)c2ccc(-c3ccccc3)cc2)c2cc(OCCCO)ccc2N1C(=O)Cc1ccc(OC)cc1 | 0.0658 | 0.556 | 0.0784 | 0.544 | 0.51 | -0.205 | 0.967 | 0.374 | 0.223 | 0.408 (inactive) |
| COc1ccc(CCNC(=O)[C@@]2(c3ccc([N+](=O)[O-])cc3)CC(=O)N(C3CCCCC3)[C@@H]2c2ccc(CO)cc2)cc1 | 1.84 | 1.22 | 0.757 | 0.393 | 0.695 | 0.373 | 2.09 | -0.381 | 0.793 | -1.74 (inactive) |

| Structure (SMILES) | composite z-score [1] | composite z-score [2] | composite z-score [3] | composite z-score [4] | composite z-score [5] | composite z-score [6] | z-score [7] | composite z-score (Lefty1) | composite z-score [8] | z-score [9] |
| --- | --- | --- | --- | --- | --- | --- | --- | --- | --- | --- |
| CC(=O)NCCCC[C@@H]1NC(=O)[C@@H]2C[C@H](C(=O)NCCCCCN)[C@H](c3cccc(OCCO)c3)N2C1=O | 0.586 | 1.04 | 0.295 | 0.97 | 1.37 | 1.6 | 0.989 | 1.03 | 0.79 | 0.159 (inactive) |
| COCC(=C=CC[C@H](O)c1ccc(CO)o1)CCO | 1.28 | 0.58 | 0.646 | 0.501 | 1.3 | 1.14 | 0.0889 | 0.915 | 0.277 | -0.561 (inactive) |
| COc1cc2c(cc1O)C(C1CC1)N(Cc1cccc(OC(F)(F)F)c1)CC2 (stereo not given) | -0.144 | -0.922 | -0.662 | -1.03 | 0.167 | 0.357 | -1.46 | -0.255 | -0.181 | 0.187 (inactive) |
| O=C1N(Cc2ccccc2)c2ccccc2C[C@]12N=C(c1ccc(OCCCO)cc1)O[C@@H]2c1ccccc1 | 1.1 | 1.03 | 1.7 | 0.529 | 1.1 | 1.36 | -0.911 | 0.492 | 0.186 | -1.74 (inactive) |
| COc1cc(NN2C(C(O)c3cc(OC)c(OC)c(OC)c3)C=CC3C(=O)N(C)C(=O)C32)cc(OC)c1OC (stereo not given) | 0.661 | 1.07 | 0.368 | 0.169 | 0.67 | 0.0023 | 1.38 | 0.289 | 0.694 | 0.229 (inactive) |
| COC(=O)[C@@]1(Cc2ccc(OC)cc2)[C@H]2c3cc(C(=O)N4CCCC4)n(CCc4c[nH]c5ccc(O)cc45)c3C[C@H]2CN1C(=O)c1ccccc1 | 0.256 | 1.23 | 0.594 | 0.948 | 1.16 | 0.0628 | 0.623 | 0.111 | 0.92 | -1.31 (inactive) |
| CO[C@H]1O[C@H](CO)[C@@H](OC(=O)Nc2ccc3c(c2)OCO3)[C@H](OC(=O)Nc2ccc3c(c2)OCO3)[C@@H]1OC(=O)Nc1ccc2c(c1)OCO2 | 1.67 | 1.3 | 0.347 | 1 | 0.997 | 0.366 | 0.0347 | 0.484 | 0.682 | -9.67 (active) |
| C=C[C@H]1C(C(=O)OCC)=CC[C@@H](c2ccccc2)N1S(=O)(=O)c1ccc(C)cc1 | 1.53 | 1.22 | 0.736 | 0.964 | 1.2 | 0.0703 | 3.33 | 0.325 | 0.677 | 0.26 (inactive) |
| COC(=O)[C@@]1(Cc2ccc(F)cc2)[C@H]2c3cc(C(=O)N(C)C)n(CCc4ccc(OC)c(Br)c4)c3C[C@H]2CN1C(=O)c1ccccc1 | 1.18 | 0.902 | 0.178 | 0.626 | -0.0313 | -0.433 | -0.638 | -0.337 | 0.187 | -0.499 (inactive) |
| COCC(=C=CC[C@H](O)c1ccccc1OCCO)C[C@H](O)c1ccccn1 | 0.247 | 0.128 | -0.17 | -0.473 | 1.02 | 0.262 | 1.5 | 0.426 | -0.0118 | -1.02 (inactive) |
| CC(=O)N1CC2(CC2)CC1c1ccccc1 (stereo not given) | 0.712 | 0.678 | 0.277 | 0.59 | -0.0582 | 1.6 | 0.033 | -0.46 | 0.251 | 2.49 (inactive) |
| CCOC(=O)C[C@H]1[C@H](OC(=O)c2ccc(C(=O)c3ccccc3)cc2)[C@@H](NC(=O)c2ccc3ccccc3n2)c2cc(OCCCO)ccc2N1C(=O)Cc1ccc(OC)cc1 | -0.249 | 0.656 | 0.0555 | 0.692 | 0.259 | 0.52 | -0.44 | 0.208 | 0.207 | 0.541 (inactive) |
| CCCCC(CC)C(O)C1C=CC2C(=O)N(c3ccccc3)C(=O)C2N1Nc1ccccc1F (stereo not given) | 2.22 | 1.2 | 0.1 | -0.209 | 0.729 | -0.315 | -1.04 | 0.276 | 0.357 | 1.61 (inactive) |
| O=C1C2C=CC(C(O)c3ccco3)N(Nc3ccccc3F)C2C(=O)N1c1ccccc1 (stereo not given) | 0.0678 | 0.512 | 0.705 | 0.791 | 0.235 | -0.327 | -0.537 | -0.531 | 0.826 | -0.0425 (inactive) |
| O=C(C1N=C(c2ccc(OCCCO)cc2)N(c2ccccc2)O1)N1CCCCC1 (stereo not given) | 1.94 | 1.25 | 0.634 | 1 | 1.05 | 0.423 | 0.924 | 0.168 | 1.31 | -10.6 (active) |
| CCOC(=O)C[C@H]1[C@H](OC(=O)c2cc3ccccc3oc2=O)[C@@H](NC(=O)CC(C)C)c2cc(OCCCO)ccc2N1C(=O)c1ccc2ccccc2n1 | 0.672 | 0.686 | 0.223 | 0.807 | 1.03 | 1.51 | -0.551 | 0.903 | 0.0235 | 0.425 (inactive) |
